Assay results: PubChem BioAssay (Tox21)
“And” between values parts separate entries of the source, which are not always exact repeats. Equal entries are not always repeated. Results filed as inconclusive are left out. Where a structure was tested more than once in an assay, its records may differ in their call. The source made the active and inactive calls. Unless noted, calls come from the whole dose curve; as a rule, active = well fitted curve in the direction sought with a large enough effect in the repeat runs; inconclusive = weak or mixed curves; inactive = no such curve, though single readings can be large; an effect the other way counts as inactive or inconclusive.

Tests used:
[1] = biological target: Thyrotropin-releasing hormone receptor (Homo sapiens) (UniProt P34981); test: qHTS assay to identify small molecule agonists of the thyrotropin-releasing hormone receptor (TRHR) signaling pathway (AID 1346891; calls by dose curve; note: series mostly up to about 58 µM)
Outline: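 TRHR-expressing HEK293 cells were plated 18 h at 37 °C/5% CO2, loaded with calcium dye 2 h at 37 °C, then given compound in DMSO; fluorescence was read kinetically for 3 min at 1 s intervals.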

[2] = Caspase-3/7 induction in HepG2 cells by small molecules, qHTS assay (AID 1346978); note: nearly all actives have a fitted effect of over 15% in size
Outline: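 Wild-type HepG2 cells (2,000/well) were settled 5 h at 37 C, 5% CO2, then exposed to compounds in DMSO for 17 h. Caspase-3/7 activity was read by luminescence 30 min after adding Caspase-Glo 3/7 reagent at room temperature.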

[3] = Caspase-3/7 induction in CHO-K1 cells by small molecules, qHTS cell viability counter screen (AID 1346979); note: nearly all actives have a fitted effect of over 35% in size; note: potency is the fitted concentration of half-maximal effect
Outline: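 Wild-type CHO-K1 cells were seeded at 1,500 per well, rested 5hr at 37 C, then exposed to compounds in DMSO. After 16hr, CellTiter-Fluor reagent was added and fluorescence read 1hr later as the viability measure.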

[4] = Caspase-3/7 induction in CHO-K1 cells by small molecules, qHTS assay (AID 1346980); note: nearly all actives have a fitted effect of over 15% in size
Outline: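 Wild-type cells were seeded at 1,500 per well and settled 5 hr at 37 C, 5% CO2, then exposed to DMSO-dissolved compounds for 17 hr. Caspase-Glo 3/7 reagent was added, and luminescence was read after 30min at room temperature.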

[5] = Caspase-3/7 induction in HepG2 cells by small molecules, qHTS cell viability counter screen (AID 1346981); note: nearly all actives have a fitted effect of over 30% in size; note: potency is the fitted concentration of half-maximal effect
Outline: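 Wild-type HepG2 cells (2,000/well) were allowed to settle for 5 hr at 37 C, 5% CO2, then dosed with compounds in DMSO by pin transfer. After 16 hr at 37 C, CellTiter-Fluor was added and fluorescence read 1 hr later.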

[6] = biological target: Nuclear receptor subfamily 1 group I member 2 (Homo sapiens) (UniProt O75469); test: Human pregnane X receptor (PXR) small molecule agonists, qHTS assay (AID 1346982); note: nearly all actives have a fitted effect of over 35% in size; note: potency is the fitted concentration of half-maximal effect
Outline: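 PXR-Luc HepG2 cells (CYP3A4 promoter-driven luciferase) were seeded in medium with 5% charcoal-stripped FBS, left 5 hr at 37 C, then exposed to compounds in DMSO for 24 hr. Luminescence was read after ONE-Glo addition.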

[7] = biological target: Cytochrome P450 2D6 (Homo sapiens) (UniProt P10635); test: Cytochrome P450 Family 2 Subfamily D Member 6 (CYP2D6) small molecule antagonists: luciferase reporter qHTS assay (AID 1671196); note: nearly all actives have a fitted effect of over 50% in size; note: potency is the fitted concentration of half-maximal effect
Outline: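 CYP2D6 enzyme–substrate mix was held with compound for 10 min at room temperature, then NADPH regeneration solution was added and the reaction ran 1 h at room temperature. Luciferin product was detected by luminescence after 20 min with detection reagent.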

[8] = biological target: Cytochrome P450 2C19 (Homo sapiens) (UniProt P33261); test: Cytochrome P450 Family 2 Subfamily C Member 19 (CYP2C19) small molecule antagonists: luciferase reporter qHTS assay (AID 1671197); note: nearly all actives have a fitted effect of over 65% in size; note: potency is the fitted concentration of half-maximal effect
Outline: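 P450-Glo CYP2C19 system: enzyme-substrate mix with compound 10 min at room temperature, then NADPH regeneration solution, 1 h at 37C. Proluciferin-to-luciferin conversion detected by luminescence after 20 min with detection reagent; ketoconazole as positive control.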

[9] = biological target: Cytochrome P450 2C9 (Homo sapiens) (UniProt P11712); test: Cytochrome P450 Family 2 Subfamily C Member 9 (CYP2C9) small molecule antagonists: luciferase reporter qHTS assay (AID 1671198); note: nearly all actives have a fitted effect of over 50% in size; note: potency is the fitted concentration of half-maximal effect
Outline: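 CYP2C9 activity was measured with a P450-Glo proluciferin substrate. Enzyme–substrate mix was held with compound for 10 min at room temperature, then NADPH regeneration solution was added for 1 h at 37C. Luciferin product was read as luminescence.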

[10] = biological target: Cytochrome P450 1A2 (Homo sapiens) (UniProt P05177); test: Cytochrome P450 Family 1 Subfamily A Member 2 (CYP1A2) small molecule antagonists: luciferase reporter qHTS assay (AID 1671199); note: nearly all actives have a fitted effect of over 50% in size; note: potency is the fitted concentration of half-maximal effect
Outline: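 Human CYP1A2 activity measured with a P450-Glo proluciferin substrate; compounds in DMSO preincubated 10 min at room temperature with enzyme-substrate mix, then NADPH regeneration system added for 1 h. Luciferin detection reagent, 20 min, luminescence read.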

[11] = biological target: Cytochrome P450 3A4 (Homo sapiens) (UniProt P08684); test: Cytochrome P450 Family 3 Subfamily A Member 4 (CYP3A4) small molecule antagonists: luciferase reporter qHTS assay (AID 1671201); note: nearly all actives have a fitted effect of over 50% in size; note: potency is the fitted concentration of half-maximal effect
Outline: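 P450-Glo CYP3A4 system with proluciferin substrate; compounds preincubated 10 min RT with enzyme-substrate mix, then NADPH regeneration added for 1 h RT. Detection reagent 20 min, luminescence read as relative luminescence units.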

[12] = Human pregnane X receptor (PXR) small molecule agonists, qHTS cell viability counter screen (AID 1346977); note: nearly all actives have a fitted effect of over 50% in size
Outline: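 PXR-Luc HepG2 cells in medium with 5% charcoal-stripped FBS were pre-incubated 5hr, then exposed to compounds for 24hr at 37C. Viability was read in the same wells by CellTiter-Fluor fluorescence, reagent added after 23hr with a 1hr incubation.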

[13] = biological target: Voltage-gated inwardly rectifying potassium channel KCNH2 (Homo sapiens) (UniProt Q12809); test: Human Ether-a-go-go-Related Gene (hERG) channel small molecule antagonists: fluorescence cell-based qHTS assay (AID 1671200)
Outline: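 U2OS cells expressing the channel were plated at 1000 cells/well, incubated overnight at 37 C, then loaded with FluxOR II thallium-sensitive dye for 1 h at room temperature in the dark, with a further 10 min at room temperature before stimulation.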

[14] = biological target: Nuclear receptor subfamily 1 group I member 2 (Rattus norvegicus) (UniProt Q9R1A7); test: Rat pregnane X receptor (rPXR) activation by small molecules, qHTS assay (AID 1346983); conditions: rPXR luciferase reporter cells, One-Glo luminescence, 24 h; max activation: stronger effect = higher value; note: nearly all actives have a fitted effect of over 20% in size; note: potency is the fitted concentration of half-maximal effect
Outline: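 Cell-based rPXR luciferase reporter assay, 2,000 cells per well, rested 5hr at 37 C before compound addition in DMSO, then 24 hr at 37 C. One-Glo reagent was added and luminescence read after 30 min at room temperature.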

[15] = biological target: Nuclear receptor subfamily 1 group I member 2 (Homo sapiens) (UniProt O75469); test: CYP3A4 induction through human pregnane X receptor (PXR) by small molecules, qHTS assay (AID 1346984); note: nearly all actives have a fitted effect of over 40% in size
Outline: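 DPX-2 cells (HepG2 co-transfected with PXR and CYP3A4 promoter-luciferase) treated with compounds 24 h at 37C; luciferin-IPA CYP3A4 substrate 3uM final added for 3 h, then One-Glo; luminescence read. qHTS format.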
% is set by controls: 0 for no effect and ±100 for the full control effect.

Nuclear receptor subfamily 1 group I member 2 (Homo sapiens), sequence (O75469 whole entry, looked up): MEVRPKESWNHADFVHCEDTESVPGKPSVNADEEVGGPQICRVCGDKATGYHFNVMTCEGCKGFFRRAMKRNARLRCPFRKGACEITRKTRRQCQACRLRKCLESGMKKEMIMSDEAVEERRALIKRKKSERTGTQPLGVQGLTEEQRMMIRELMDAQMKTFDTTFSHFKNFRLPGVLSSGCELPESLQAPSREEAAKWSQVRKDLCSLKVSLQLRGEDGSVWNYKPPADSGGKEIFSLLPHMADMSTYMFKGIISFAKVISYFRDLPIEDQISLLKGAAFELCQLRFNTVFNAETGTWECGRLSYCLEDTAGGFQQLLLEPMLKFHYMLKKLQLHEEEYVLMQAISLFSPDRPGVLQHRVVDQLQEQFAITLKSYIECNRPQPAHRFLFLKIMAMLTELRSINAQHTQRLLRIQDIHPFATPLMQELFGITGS
Nuclear receptor subfamily 1 group I member 2 (Rattus norvegicus), sequence (Q9R1A7 whole entry, looked up): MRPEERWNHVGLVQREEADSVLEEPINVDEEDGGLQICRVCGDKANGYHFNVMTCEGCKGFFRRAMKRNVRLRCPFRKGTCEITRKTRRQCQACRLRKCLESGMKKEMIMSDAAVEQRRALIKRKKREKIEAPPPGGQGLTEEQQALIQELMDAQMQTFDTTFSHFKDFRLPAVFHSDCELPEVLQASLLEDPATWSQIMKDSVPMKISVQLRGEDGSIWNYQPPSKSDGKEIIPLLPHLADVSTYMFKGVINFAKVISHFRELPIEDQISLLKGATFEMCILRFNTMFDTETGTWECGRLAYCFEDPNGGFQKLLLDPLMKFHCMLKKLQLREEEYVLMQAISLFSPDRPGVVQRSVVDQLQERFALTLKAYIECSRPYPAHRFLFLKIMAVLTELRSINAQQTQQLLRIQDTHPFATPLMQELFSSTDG
Cytochrome P450 3A4 (Homo sapiens), sequence (P08684 whole entry, looked up): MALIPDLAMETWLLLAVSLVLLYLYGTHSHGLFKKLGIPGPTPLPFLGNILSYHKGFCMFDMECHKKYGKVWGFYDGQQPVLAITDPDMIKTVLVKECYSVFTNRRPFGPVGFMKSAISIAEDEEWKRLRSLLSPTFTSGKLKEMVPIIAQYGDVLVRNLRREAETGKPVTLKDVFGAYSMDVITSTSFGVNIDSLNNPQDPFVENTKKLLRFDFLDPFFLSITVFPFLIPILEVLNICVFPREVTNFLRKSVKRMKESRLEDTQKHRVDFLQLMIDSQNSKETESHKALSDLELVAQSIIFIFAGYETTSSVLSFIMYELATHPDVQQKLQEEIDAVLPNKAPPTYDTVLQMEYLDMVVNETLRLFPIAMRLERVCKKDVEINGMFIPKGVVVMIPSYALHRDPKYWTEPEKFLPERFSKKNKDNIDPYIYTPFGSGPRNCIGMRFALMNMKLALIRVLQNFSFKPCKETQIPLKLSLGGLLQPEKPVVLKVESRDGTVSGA
Cytochrome P450 2C9 (Homo sapiens), sequence (P11712 whole entry, looked up): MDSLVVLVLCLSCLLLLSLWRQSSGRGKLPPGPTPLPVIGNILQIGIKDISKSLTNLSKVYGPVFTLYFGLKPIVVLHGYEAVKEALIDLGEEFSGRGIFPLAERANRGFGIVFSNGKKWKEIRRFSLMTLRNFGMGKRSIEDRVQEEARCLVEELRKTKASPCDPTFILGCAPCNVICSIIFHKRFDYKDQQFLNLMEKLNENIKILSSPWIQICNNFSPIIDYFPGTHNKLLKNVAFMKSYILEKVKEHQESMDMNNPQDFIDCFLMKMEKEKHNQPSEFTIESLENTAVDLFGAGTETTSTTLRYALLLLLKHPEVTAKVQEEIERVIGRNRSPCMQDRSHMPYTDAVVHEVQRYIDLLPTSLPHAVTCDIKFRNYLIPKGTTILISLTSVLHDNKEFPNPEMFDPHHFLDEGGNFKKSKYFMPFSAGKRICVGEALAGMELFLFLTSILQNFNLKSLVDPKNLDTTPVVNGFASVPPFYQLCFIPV
Thyrotropin-releasing hormone receptor (Homo sapiens), sequence (P34981 whole entry, looked up): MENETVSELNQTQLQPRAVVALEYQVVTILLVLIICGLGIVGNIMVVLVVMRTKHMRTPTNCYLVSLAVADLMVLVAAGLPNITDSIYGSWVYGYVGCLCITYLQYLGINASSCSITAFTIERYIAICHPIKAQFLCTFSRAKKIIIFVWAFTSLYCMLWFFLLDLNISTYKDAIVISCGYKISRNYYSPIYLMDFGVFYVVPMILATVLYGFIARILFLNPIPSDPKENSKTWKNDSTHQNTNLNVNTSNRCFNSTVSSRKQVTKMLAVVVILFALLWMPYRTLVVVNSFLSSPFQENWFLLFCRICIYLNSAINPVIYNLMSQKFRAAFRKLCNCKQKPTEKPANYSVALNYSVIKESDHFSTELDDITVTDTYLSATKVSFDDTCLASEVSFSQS
Voltage-gated inwardly rectifying potassium channel KCNH2 (Homo sapiens), sequence (Q12809 whole entry, looked up): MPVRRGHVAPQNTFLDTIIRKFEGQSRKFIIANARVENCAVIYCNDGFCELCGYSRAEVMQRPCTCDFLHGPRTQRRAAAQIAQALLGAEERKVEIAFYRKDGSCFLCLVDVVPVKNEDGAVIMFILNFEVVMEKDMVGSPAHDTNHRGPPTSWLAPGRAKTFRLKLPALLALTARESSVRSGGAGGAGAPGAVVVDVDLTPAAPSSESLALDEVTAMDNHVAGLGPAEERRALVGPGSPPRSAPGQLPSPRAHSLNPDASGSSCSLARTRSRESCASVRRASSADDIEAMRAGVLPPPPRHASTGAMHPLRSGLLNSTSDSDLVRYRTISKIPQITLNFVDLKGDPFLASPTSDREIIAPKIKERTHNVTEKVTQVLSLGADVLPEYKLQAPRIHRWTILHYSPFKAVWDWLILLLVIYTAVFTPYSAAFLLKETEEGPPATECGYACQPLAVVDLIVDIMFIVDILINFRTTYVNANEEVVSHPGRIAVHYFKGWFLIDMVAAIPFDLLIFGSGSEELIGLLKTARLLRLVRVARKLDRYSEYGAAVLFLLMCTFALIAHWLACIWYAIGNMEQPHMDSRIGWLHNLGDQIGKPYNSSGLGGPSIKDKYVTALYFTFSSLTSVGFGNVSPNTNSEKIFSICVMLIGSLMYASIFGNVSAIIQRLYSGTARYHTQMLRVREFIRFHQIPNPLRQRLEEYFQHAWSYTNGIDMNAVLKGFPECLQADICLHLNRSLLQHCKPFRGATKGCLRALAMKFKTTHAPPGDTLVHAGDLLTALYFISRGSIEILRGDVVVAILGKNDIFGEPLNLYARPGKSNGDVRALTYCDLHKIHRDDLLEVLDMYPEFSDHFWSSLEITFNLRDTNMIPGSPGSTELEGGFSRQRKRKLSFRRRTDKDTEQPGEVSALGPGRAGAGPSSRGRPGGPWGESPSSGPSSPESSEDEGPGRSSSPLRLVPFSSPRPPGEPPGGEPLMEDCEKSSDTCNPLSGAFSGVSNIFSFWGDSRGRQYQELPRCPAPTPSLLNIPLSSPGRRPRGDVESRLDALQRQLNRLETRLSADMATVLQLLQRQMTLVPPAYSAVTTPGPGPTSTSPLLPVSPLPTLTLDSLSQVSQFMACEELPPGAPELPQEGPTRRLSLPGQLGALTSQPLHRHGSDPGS
Cytochrome P450 1A2 (Homo sapiens), sequence (P05177 whole entry, looked up): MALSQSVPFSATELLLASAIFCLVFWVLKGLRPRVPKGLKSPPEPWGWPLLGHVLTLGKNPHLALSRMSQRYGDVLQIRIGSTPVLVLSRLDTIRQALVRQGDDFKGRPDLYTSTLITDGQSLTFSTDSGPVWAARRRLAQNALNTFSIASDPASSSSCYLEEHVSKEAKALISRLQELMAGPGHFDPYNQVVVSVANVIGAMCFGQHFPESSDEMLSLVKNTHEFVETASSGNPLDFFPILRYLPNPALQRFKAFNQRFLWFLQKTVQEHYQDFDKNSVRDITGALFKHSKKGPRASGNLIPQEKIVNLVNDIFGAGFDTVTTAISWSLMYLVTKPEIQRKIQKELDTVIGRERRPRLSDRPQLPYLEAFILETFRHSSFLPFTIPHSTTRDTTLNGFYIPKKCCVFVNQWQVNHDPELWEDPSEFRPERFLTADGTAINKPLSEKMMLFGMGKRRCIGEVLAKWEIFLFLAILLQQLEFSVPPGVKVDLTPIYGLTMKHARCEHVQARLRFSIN
Cytochrome P450 2D6 (Homo sapiens), sequence (P10635 whole entry, looked up): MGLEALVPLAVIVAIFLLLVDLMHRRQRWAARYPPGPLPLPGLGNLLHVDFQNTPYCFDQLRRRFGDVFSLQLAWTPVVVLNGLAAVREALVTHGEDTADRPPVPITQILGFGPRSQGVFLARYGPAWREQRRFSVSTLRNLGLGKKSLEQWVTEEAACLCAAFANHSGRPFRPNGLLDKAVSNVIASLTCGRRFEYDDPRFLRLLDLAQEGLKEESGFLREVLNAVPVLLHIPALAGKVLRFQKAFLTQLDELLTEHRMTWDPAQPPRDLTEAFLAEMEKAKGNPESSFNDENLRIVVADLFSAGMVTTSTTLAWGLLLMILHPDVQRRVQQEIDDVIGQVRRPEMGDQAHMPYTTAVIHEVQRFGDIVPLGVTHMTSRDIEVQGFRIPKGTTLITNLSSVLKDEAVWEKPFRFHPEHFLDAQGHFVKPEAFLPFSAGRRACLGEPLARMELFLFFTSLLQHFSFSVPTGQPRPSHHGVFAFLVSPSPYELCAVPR
Cytochrome P450 2C19 (Homo sapiens), sequence (P33261 whole entry, looked up): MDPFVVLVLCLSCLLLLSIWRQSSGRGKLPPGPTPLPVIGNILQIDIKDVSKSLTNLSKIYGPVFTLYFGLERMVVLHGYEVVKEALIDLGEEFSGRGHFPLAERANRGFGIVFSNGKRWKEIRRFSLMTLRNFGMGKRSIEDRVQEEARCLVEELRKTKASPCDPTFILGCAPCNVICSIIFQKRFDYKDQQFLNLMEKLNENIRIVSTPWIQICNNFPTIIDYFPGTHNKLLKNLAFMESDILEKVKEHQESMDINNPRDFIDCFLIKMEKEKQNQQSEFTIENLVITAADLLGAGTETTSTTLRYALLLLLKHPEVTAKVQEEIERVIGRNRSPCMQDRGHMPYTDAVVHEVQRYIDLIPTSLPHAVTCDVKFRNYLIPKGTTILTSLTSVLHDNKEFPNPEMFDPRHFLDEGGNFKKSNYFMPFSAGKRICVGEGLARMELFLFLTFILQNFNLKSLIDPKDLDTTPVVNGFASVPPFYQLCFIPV

C=C(C)C(=O)OCC(CC)(COC(=O)C(=C)C)COC(=O)C(=C)C
inactive: Potency [1] | Potency [2] | Potency [3] | Potency [4] | Potency [5] | Potency [6] | Potency [11]
active: Potency [7] 16.2 µM | Potency [8] 3.62 µM and 3.49 µM | Potency [9] 14.4 µM and 15.6 µM | Potency [10] 32.2 µM and 27.8 µM

O=C(O)c1cc(-c2ccccc2)nc2ccccc12
50.9 µM (active) and inactive: Potency [8]
inactive: Potency [1] | Potency [12] | Potency [2] | Potency [3] | Potency [4] | Potency [5] | Potency [6]
active: Potency [9] 43.9 µM | Potency [10] 36.9 µM

CCCCOCCO
inactive: Potency [1] | Potency [12] | Potency [2] | Potency [3] | Potency [4] | Potency [5] | Potency [6] | Potency [7] | Potency [8] | Potency [9] | Potency [13]

CC1Cc2ccccc2N1NC(=O)c1ccc(Cl)c(S(N)(=O)=O)c1 (configuration not stated)
inactive: Potency [1] | Potency [2] | Potency [3] | Potency [4] | Potency [5] | max activation [14] -2.07% | outcome [15] | Potency [8] | Potency [9] | Potency [10]
active: Potency [6] 30.6 µM and 9.44 µM

O=C(Oc1ccccc1)c1ccc(O)cc1
active: Potency [8] 40.2 µM and 22.4 µM | Potency [9] 11.3 µM and 25.2 µM | Potency [10] 28.5 µM and 35.6 µM
inactive: Potency [1] | Potency [12] | Potency [2] | Potency [3] | Potency [4] | Potency [5] | Potency [6] | Potency [7] | Potency [11]

NCc1cccc(CN)c1
active: Potency [7] 580 nM and 35.6 µM | Potency [8] 36.6 µM and 31.7 µM | Potency [9] 36.6 µM and 39.9 µM | Potency [10] 35.6 µM
inactive: Potency [1] | Potency [12] | Potency [2] | Potency [3] | Potency [4] | Potency [5]

CCOC(=O)C1OC1c1ccccc1 (configuration not stated)
inactive: Potency [1] | Potency [2] | Potency [3] | Potency [4] | Potency [5] | Potency [6] | Potency [7]
active: Potency [8] 36.3 µM | Potency [10] 32.4 µM and 22.4 µM

Nc1cc(-c2ccncc2)c[nH]c1=O
inactive: Potency [1] | Potency [2] | Potency [3] | Potency [4] | Potency [5] | Potency [6] | max activation [14] -1.94% | outcome [15] | Potency [13]
active: Potency [7] 31.7 µM and 17.4 µM | Potency [8] 8.94 µM and 3.89 µM | Potency [9] 14.2 µM and 12.3 µM | Potency [10] 35.6 µM

CC(C)(CO)COC(=O)C(C)(C)CO
inactive: Potency [1] | Potency [12] | Potency [2] | Potency [3] | Potency [4] | Potency [5] | Potency [6] | Potency [7] | Potency [10] | Potency [13]
active: Potency [8] 8.94 µM and 39.9 µM

CCCCCCC(C)(C)S
inactive: Potency [1] | Potency [2] | Potency [3] | Potency [4] | Potency [5] | Potency [7] | Potency [13] | Potency [11]
32 µM (active) and inactive: Potency [9]
22.6 µM (active) and inactive: Potency [8]
30.9 µM (active) and inactive: Potency [6]

CC#C[C@]1(O)CC[C@H]2[C@@H]3CCC4=CC(=O)CCC4=C3[C@@H](c3ccc(N(C)C)cc3)C[C@@]21C
active: Potency [3] 30.6 µM | Potency [5] 30.6 µM | Potency [6] 48.6 µM and 23.7 µM | Potency [14] 10 µM | Potency [7] 63.3 µM and 38.9 µM | Potency [8] 20 µM | Potency [9] 2.24 µM and 2.75 µM
inactive: Potency [1] | Potency [2] | Potency [4] | outcome [15] | Potency [10]

Oc1ccc2ccccc2c1N=Nc1ccccc1
inactive: Potency [1] | Potency [2] | Potency [4]
active: Potency [3] 48.5 µM and 27.3 µM | Potency [5] 48.5 µM and 27.3 µM | Potency [6] 43.2 µM and 21.7 µM | Potency [8] 31.7 µM | Potency [9] 11.2 µM and 14.2 µM | Potency [10] 356 nM and 2.52 µM
35.6 µM (active) and inactive: Potency [7]

CCCCC(CC)C(=O)OCCOCCOCCOC(=O)C(CC)CCCC (configuration not stated)
active: Potency [8] 40.4 µM and 17.8 µM | Potency [9] 25.5 µM and 7.96 µM | Potency [11] 7.18 µM and 8.94 µM
inactive: Potency [1] | Potency [12] | Potency [2] | Potency [3] | Potency [4] | Potency [5] | Potency [6] | Potency [7] | Potency [13]

C=CC(=O)OCCCCCCCC(C)C
inactive: Potency [1] | Potency [12] | Potency [2] | Potency [3] | Potency [4] | Potency [5] | Potency [6] | Potency [7] | Potency [8] | Potency [9] | Potency [10] | Potency [11]

Cc1ccc(N)c(S(=O)(=O)O)c1
inactive: Potency [1] | Potency [2] | Potency [3] | Potency [4] | Potency [5] | Potency [6] | Potency [7] | Potency [13] | Potency [11]
active: Potency [9] 45.4 µM
71.9 µM (active) and inactive: Potency [8]

Oc1ccc(OCc2ccccc2)cc1
inactive: Potency [1] | Potency [2] | Potency [3] | Potency [4] | Potency [5] | max activation [14] -0.536% | outcome [15] | Potency [11]
active: Potency [6] 30 µM | Potency [8] 34.8 µM and 8.71 µM | Potency [10] 19.6 µM and 15.5 µM
